We go through 1 compound from PubChem BioAssay.

The list shows a part of the results.

This assay has as its target Regulator of G-protein signaling 19 (Homo sapiens) (UniProt P49795). In words: modulators of RGS–Galpha-o binding, primary screen, biochemical, multiplexed beads, flow cytometry, RGS4/7/8/16/19 (AID 1504).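 Further: fluorescently labeled Galpha-o bound to GDP with aluminium fluoride binding biotinylated RGS beads.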 As to conditions: multiplexed bead flow cytometry, measured here: RGS19 interaction, at 10 µM. (In flow cytometry, cells or beads pass a laser one at a time.)

In turn, `CC(C)N(CC#CCC1(O)c2ccccc2-c2ccccc21)C(C)C` yielded an RGS19–Galpha-o binding response of 78.4%.
